Conditions in all cases: 20 µM
Experiment [1] has as its system Salmonella enterica typhimurium. The experiment in a line: growth AUC normalised to DMSO control (fraction of control); higher = less growth inhibition, active = hit call of the paper. An outline of the steps: (§1)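 After two anaerobic passages, pathogens were added at a starting OD578 of 0.01 to pre-reduced mGAM plates holding compound at 20 μM with 1% DMSO; hemin and NAD were supplemented for Haemophilus parainfluenzae. Sealed with breathable membranes, plates were read at OD578 hourly for 24 h, in three biological replicates. The trapezoidal rule, applied up to the exponential-to-stationary transition, gave the growth-curve AUC, which was normalised to DMSO controls on the same plate.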

Experiment [2] deals with Shigella flexneri. The experiment is described as above. A digest of the protocol:
as §1

Experiment [3] relates to Vibrio cholerae. The description is as above. A digest of the protocol:
as §1

The subject of experiment [4] is Yersinia pseudotuberculosis. The experiment is described as above. A digest of the protocol:
as §1

Experiment [5] relates to P. vulgatus RND KO. Briefly: growth AUC normalised to DMSO control (median) (fraction of control); higher = less growth inhibition, active = hit call of the paper. An outline of the steps: (§2)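 In 96-well plates of mGAM seeded at OD578 0.01, strains that had been passaged twice overnight without oxygen were exposed to approved-drug library compounds at 20 μM with 1% DMSO. Hourly OD578 readings were taken for 24 h in an anaerobic incubator. The trapezoidal-rule area under the curve, with curves truncated at entry into stationary phase, was expressed relative to same-plate vehicle wells as the median of three biological replicates.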

Experiment [6] deals with P. vulgatus WT. Described as above. A digest of the protocol: as §2
The subject of experiment [7] is S. enterica typhimurium WT. The description is as above. An outline of the steps:
as §2

Experiment [8] deals with S. enterica typhimurium tolC KO. Described as above. An outline of the steps:
as §2

Structures can show the parent of a compound that is named as a salt. Values without a mark were called inactive.
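Wherever growth AUC normalised to DMSO control (median) is given: active when median AUC fell below 0.1.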

For the molecule `OCCN1C[C@H](O)[C@@H](O)[C@H](O)[C@H]1CO` [Miglitol], the “growth AUC normalised to DMSO control” value in experiment [1] is 0.991; in experiment [2] it was 0.971; in experiment [3], 0.986; in experiment [4] it was 0.991; in experiment [5], 1; in experiment [6] it was 0.995. Also, the “growth AUC normalised to DMSO control” value is 1.01 in experiment [7] and 0.988 in experiment [8].

As to `CCc1cc(C(N)=S)ccn1` [Ethionamide], the “growth AUC normalised to DMSO control” value in experiment [1] is 0.991; in experiment [2] it was 0.963; in experiment [3], 0.998; in experiment [4], 0.975; in experiment [5] it was 1; in experiment [6] it was 0.986. Further, the figures for the “growth AUC normalised to DMSO control” value in experiment [7] and in experiment [8] were 0.996 and 0.994, respectively.

For `Cc1ccc(N(CC2=NCCN2)c2cccc(O)c2)cc1` [Phentolamine hydrochloride], the “growth AUC normalised to DMSO control” value in experiment [1] was 1.03; in experiment [2], 1.01; in experiment [3], 1.02; in experiment [4] it was 0.975; in experiment [5], 1; in experiment [6], 0.991. The “growth AUC normalised to DMSO control” value in experiment [7] was 0.999; in experiment [8], 0.99.

As for `Cc1scc2c1N(C(=O)CN1CCN(C)CC1)c1ccccc1NC2=O` [Telenzepine dihydrochloride], the “growth AUC normalised to DMSO control” value in experiment [1] is 1.02; in experiment [2], 1.01; in experiment [3] it was 1.01; in experiment [4], 0.993; in experiment [5], 0.995; in experiment [6], 0.983. Moreover, the results for the “growth AUC normalised to DMSO control” value in experiment [7] and in experiment [8] were 1.01 and 0.999, respectively.

`O=C(O)c1ccccc1Nc1cccc(C(F)(F)F)c1` [Flufenamic acid]: the “growth AUC normalised to DMSO control” value is 0.992 in experiment [1]; 0.963 in experiment [2]; 0.906 in experiment [3]; 0.981 in experiment [4]; 0.833 in experiment [5]; 0.849 in experiment [6]. The figures for the “growth AUC normalised to DMSO control” value in experiment [7] and in experiment [8] were 1.01 and 0.968, respectively.

Turning to `NS(=O)(=O)c1cc2c(cc1Cl)NC(C(Cl)Cl)NS2(=O)=O` (stereo not given) [Trichlormethiazide], the “growth AUC normalised to DMSO control” value in experiment [1] was 0.974; in experiment [2], 1.04; in experiment [3], 0.957; in experiment [4] it was 0.986; in experiment [5], 0.974; in experiment [6] it was 0.982. Also, the figures for the “growth AUC normalised to DMSO control” value in experiment [7] and in experiment [8] were 1.01 and 0.999, respectively.

For `CC(C)[N+](C)(CCOC(=O)C1c2ccccc2Oc2ccccc21)C(C)C` [Propantheline bromide], the “growth AUC normalised to DMSO control” value in experiment [1] is 0.974; in experiment [2] it was 0.983; in experiment [3], 0.967; in experiment [4], 1; in experiment [5], 0.966; in experiment [6], 0.958. Also, the “growth AUC normalised to DMSO control” value in experiment [7] is 1; in experiment [8] it was 0.981.

Regarding `COCC(=O)Nc1c(I)c(C(=O)NCC(O)CO)c(I)c(C(=O)N(C)CC(O)CO)c1I` (stereo not given) [Iopromide], the “growth AUC normalised to DMSO control” value was 1 in experiment [1]; 1.03 in experiment [2]; 1.06 in experiment [3]; 1.02 in experiment [4]; 1.05 in experiment [5]; 1.05 in experiment [6]. Besides, the “growth AUC normalised to DMSO control” value in experiment [7] was 1.02; in experiment [8], 1.01.

On to `CC(C)(C#N)c1cc(Cn2cncn2)cc(C(C)(C)C#N)c1` [Anastrozole], for which the “growth AUC normalised to DMSO control” value in experiment [1] was 1.02; in experiment [2], 1.07; in experiment [3], 1.04; in experiment [4] it was 0.696; in experiment [5], 1.09; in experiment [6], 1.06. The “growth AUC normalised to DMSO control” value in experiment [7] is 0.991; in experiment [8], 0.996.

For the molecule `OCCN1CCN(CC/C=C2/c3ccccc3Sc3ccc(Cl)cc32)CC1` [Zuclopenthixol dihydrochloride], the “growth AUC normalised to DMSO control” value in experiment [1] was 0.996; in experiment [2], 0.972; in experiment [3], 0.946; in experiment [4], 0.998; in experiment [5] it was 0.928; in experiment [6], 0.962. For the same molecule, the “growth AUC normalised to DMSO control” value is 0.992 in experiment [7] and 0.887 in experiment [8].

In the case of `CC(C)c1c(C(=O)Nc2ccccc2)c(-c2ccccc2)c(-c2ccc(F)cc2)n1CC[C@@H](O)C[C@@H](O)CC(=O)O` [Atorvastatin], the “growth AUC normalised to DMSO control” value in experiment [1] was 1.01; in experiment [2], 1.04; in experiment [3] it was 1.04; in experiment [4], 1.01; in experiment [5], 1.01; in experiment [6], 1. The “growth AUC normalised to DMSO control” value was 0.993 in experiment [7] and 0.994 in experiment [8].

Consider `COc1ccc(-c2cc(=S)ss2)cc1` [Anethole-trithione], for which the “growth AUC normalised to DMSO control” value is 1.02 in experiment [1]; 1.05 in experiment [2]; 0.91 in experiment [3]; 1.19 in experiment [4]; 1.02 in experiment [5]; 1.04 in experiment [6]. For the same molecule, the “growth AUC normalised to DMSO control” value is 0.985 in experiment [7] and 0.91 in experiment [8].

Regarding `O=C(N[C@H](CO)[C@H](O)c1ccc([N+](=O)[O-])cc1)C(Cl)Cl` [Chloramphenicol], the “growth AUC normalised to DMSO control” value in experiment [1] was 0.00522 (active); in experiment [2], 0.0276 (active); in experiment [3], 0.0386 (active); in experiment [4], 0.0352 (active); in experiment [5], 0.018 (active); in experiment [6] it was 0.0107 (active). Also, the “growth AUC normalised to DMSO control” value is 0.00734 (active) in experiment [7] and 0.00302 (active) in experiment [8].

For the molecule `CC(C(=O)O)c1ccc(-c2ccccc2)c(F)c1` (stereo not given) [Flurbiprofen], the “growth AUC normalised to DMSO control” value was 0.986 in experiment [1]; 0.98 in experiment [2]; 0.96 in experiment [3]; 0.985 in experiment [4]; 0.994 in experiment [5]; 0.991 in experiment [6]. Further, the “growth AUC normalised to DMSO control” value is 0.995 in experiment [7] and 0.977 in experiment [8].

Regarding `C[C@H](CCC(=O)O)[C@H]1CC[C@H]2[C@@H]3[C@H](O)C[C@@H]4C[C@H](O)CC[C@]4(C)[C@H]3CC[C@]12C` [Chenodiol], the “growth AUC normalised to DMSO control” value in experiment [1] was 0.991; in experiment [2], 0.96; in experiment [3], 0.988; in experiment [4], 1.01; in experiment [5], 0.922; in experiment [6] it was 0.94. In addition, the entries for the “growth AUC normalised to DMSO control” value in experiment [7] and in experiment [8] were 0.998 and 1.01, respectively.

The record behind these values is the supplement of paper PMC12350171.
